{
  "source": "PubChem BioAssay (EPA / NIEHS)",
  "note": "Values joined by “and” are separate entries in the source; they are usually repeats but may differ in a detail not shown here. Identical values can stand only once. Inconclusive results are not listed. Active and inactive are the calls of the source. The calls were made as follows, unless noted: active = hit-call score of the fitted dose curve at least 0.9, where 1 is the maximum; inconclusive = response in the unintended direction; inactive = score below 0.9.",
  "data": [
    {"target": "human Peroxisome Proliferator-activated Receptor delta (PPARd), PPARD (gene 5467) (UniProt Q03181)", "sequence (Q03181 whole entry, looked up, the tested form may be a part)": "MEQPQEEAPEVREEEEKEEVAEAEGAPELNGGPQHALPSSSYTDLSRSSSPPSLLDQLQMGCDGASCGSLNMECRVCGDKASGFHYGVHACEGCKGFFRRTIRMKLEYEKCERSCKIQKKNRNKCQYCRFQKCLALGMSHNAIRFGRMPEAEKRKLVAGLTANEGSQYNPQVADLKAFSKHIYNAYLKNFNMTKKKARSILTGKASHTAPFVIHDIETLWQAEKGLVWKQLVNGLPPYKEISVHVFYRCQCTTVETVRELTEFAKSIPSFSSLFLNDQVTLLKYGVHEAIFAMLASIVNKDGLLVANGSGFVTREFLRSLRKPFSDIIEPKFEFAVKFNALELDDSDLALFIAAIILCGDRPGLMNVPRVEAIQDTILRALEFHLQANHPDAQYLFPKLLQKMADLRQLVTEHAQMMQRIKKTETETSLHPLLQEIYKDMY", "assay": "ATG_PPARd_TRANS: Attagene TRANS-FACTORIAL HepG2 Assay for human Peroxisome Proliferator-activated Receptor delta (PPARd) (AID 2283002)", "conditions": "not given", "how_it_was_run": "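Fluorescence from capillary electrophoresis of labelled RT-PCR reporter fragments gives the signal; DMSO sets baseline. Cells: HepG2 transiently carrying GAL4-UAS reporter units plus chimeric nuclear receptor-Gal4 proteins, exposed to chemicals for 24 h.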", "values": [
      {"smiles": "CCN(CC)C(=O)N(CC)CC", "outcome": "inactive"},
      {"smiles": "Clc1cc(Cl)c(-c2c(Cl)c(Cl)cc(Cl)c2Cl)cc1Cl", "outcome": "inactive"},
      {"smiles": "CCOC(=O)C(C#N)=C(c1ccccc1)c1ccccc1", "outcome": "inactive"},
      {"smiles": "CCCCC1CCC(O)CC1", "note": "(stereo unspecified)", "outcome": "inactive"},
      {"smiles": "[Cl][Au]([Cl])[Cl]", "outcome": "inactive"},
      {"smiles": "CC1CCC(C(C)C)C(O)C1", "note": "(stereo unspecified)", "outcome": "inactive"},
      {"smiles": "CC1(C)C2=CCCC(C)(C)[C@]23CC[C@H]1C3", "outcome": "inactive"},
      {"smiles": "CS(=O)(=O)OCCCCOS(C)(=O)=O", "outcome": "inactive"},
      {"smiles": "C[N+](C)(C)CCCCCC[N+](C)(C)C", "outcome": "inactive"},
      {"smiles": "COc1cc(C(C)C)ccc1C", "outcome": "inactive"},
      {"smiles": "CC(=O)c1c(C)c([N+](=O)[O-])c(C(C)(C)C)c([N+](=O)[O-])c1C", "outcome": "inactive"},
      {"smiles": "CCCCCCCC(=O)OCCCCCC", "outcome": "inactive"},
      {"smiles": "CC1(C)CCC[C@]2(C)[C@H]3CCO[C@]3(C)CC[C@@H]12", "outcome": "inactive"},
      {"smiles": "O=C1OC[C@H](Cc2cccc(O)c2)[C@H]1Cc1cccc(O)c1", "outcome": "inactive"},
      {"smiles": "CC1=C(Br)C(=O)C(Br)=C/C1=C(/c1ccccc1S(=O)(=O)O)c1cc(Br)c(O)c(Br)c1C", "outcome": "inactive"},
      {"smiles": "CC(C)(N=C=O)c1cccc(C(C)(C)N=C=O)c1", "outcome": "inactive"},
      {"smiles": "C=CC(C)C#N", "note": "(stereo unspecified)", "outcome": "inactive"}
    ]},
    {"read-out": "Intercellular Adhesion Molecule 1 (ICAM1), ICAM1 (gene 3383)", "assay": "BSK_3C_ICAM1: BioMAP Diversity Plus: 3C Assay for Intercellular Adhesion Molecule 1 (ICAM1) Biomarker Activity (AID 2283003; active = hit-call score of the fitted dose curve at least 0.9, where 1 is the maximum; inactive = score below 0.9)", "conditions": "primary human endothelial cells (HUVEC); actives raise or lower the signal", "how_it_was_run": "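Human vascular endothelial primary cells, 3C conditions, 24 h treatment. ICAM-1 by ELISA.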", "values": [
      {"smiles": "CCN(CC)C(=O)N(CC)CC", "outcome": "inactive"},
      {"smiles": "Clc1cc(Cl)c(-c2c(Cl)c(Cl)cc(Cl)c2Cl)cc1Cl", "outcome": "inactive"},
      {"smiles": "CCOC(=O)C(C#N)=C(c1ccccc1)c1ccccc1", "outcome": "inactive"},
      {"smiles": "CC1(C)C2=CCCC(C)(C)[C@]23CC[C@H]1C3", "outcome": "inactive"},
      {"smiles": "CS(=O)(=O)OCCCCOS(C)(=O)=O", "outcome": "inactive"},
      {"smiles": "CC(=O)c1c(C)c([N+](=O)[O-])c(C(C)(C)C)c([N+](=O)[O-])c1C", "outcome": "inactive"},
      {"smiles": "CC1(C)CCC[C@]2(C)[C@H]3CCO[C@]3(C)CC[C@@H]12", "AC50": "31.2 µM (active) and 38.9 µM (active)"},
      {"smiles": "O=C1OC[C@H](Cc2cccc(O)c2)[C@H]1Cc1cccc(O)c1", "outcome": "inactive"},
      {"smiles": "CC(C)(N=C=O)c1cccc(C(C)(C)N=C=O)c1", "outcome": "inactive"}
    ]},
    {"target": "human Retinoic Acid Receptor beta (RARb), RARB (gene 5915) (UniProt P10826)", "sequence (P10826 whole entry, looked up, the tested form may be a part)": "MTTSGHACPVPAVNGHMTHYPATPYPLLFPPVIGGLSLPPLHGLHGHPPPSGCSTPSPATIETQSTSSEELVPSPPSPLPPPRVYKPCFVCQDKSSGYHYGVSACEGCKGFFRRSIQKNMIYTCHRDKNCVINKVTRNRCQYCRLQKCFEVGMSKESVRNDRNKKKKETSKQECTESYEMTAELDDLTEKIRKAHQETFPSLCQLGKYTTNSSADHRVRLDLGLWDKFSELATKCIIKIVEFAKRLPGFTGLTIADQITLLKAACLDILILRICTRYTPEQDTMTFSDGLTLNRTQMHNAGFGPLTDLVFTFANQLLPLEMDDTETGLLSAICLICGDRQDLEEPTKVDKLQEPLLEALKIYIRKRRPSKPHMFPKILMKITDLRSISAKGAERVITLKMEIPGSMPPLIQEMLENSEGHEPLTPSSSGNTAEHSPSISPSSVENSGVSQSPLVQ", "assay": "ATG_RARb_TRANS: Attagene TRANS-FACTORIAL HepG2 Assay for human Retinoic Acid Receptor beta (AID 2283004)", "conditions": "not given", "how_it_was_run": "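HepG2 cells were transiently transfected with GAL4-UAS reporter units that report activity of exogenous chimeric NR-Gal4 proteins, then exposed to compound for 24 h. Reporter mRNA was quantified by RT-PCR with capillary electrophoresis fluorescence, as gain of signal over DMSO.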", "values": [
      {"smiles": "CCN(CC)C(=O)N(CC)CC", "outcome": "inactive"},
      {"smiles": "CCCCC1CCC(O)CC1", "note": "(stereo unspecified)", "outcome": "inactive"},
      {"smiles": "CC1CCC(C(C)C)C(O)C1", "note": "(stereo unspecified)", "outcome": "inactive"},
      {"smiles": "CC1(C)C2=CCCC(C)(C)[C@]23CC[C@H]1C3", "outcome": "inactive"},
      {"smiles": "C[N+](C)(C)CCCCCC[N+](C)(C)C", "outcome": "inactive"},
      {"smiles": "COc1cc(C(C)C)ccc1C", "outcome": "inactive"},
      {"smiles": "CC(=O)c1c(C)c([N+](=O)[O-])c(C(C)(C)C)c([N+](=O)[O-])c1C", "outcome": "inactive"},
      {"smiles": "CCCCCCCC(=O)OCCCCCC", "outcome": "inactive"},
      {"smiles": "CC1=C(Br)C(=O)C(Br)=C/C1=C(/c1ccccc1S(=O)(=O)O)c1cc(Br)c(O)c(Br)c1C", "outcome": "inactive"},
      {"smiles": "C=CC(C)C#N", "note": "(stereo unspecified)", "outcome": "inactive"}
    ]}
  ]
}
